# Laboratory results as given in PubChem BioAssay AID620 (Sanford-Burnham Center for Chemical Genomics, 2007).
# The campaign covered roughly 87,000 compounds. About 360 (0.41%) were called active. For the sample, actives were picked, then their nearest neighbours and some compounds at random. Unmarked numbers belong to inactive results. No stated cut-off is given here; in the data, active means cytotoxicity above about 50%; inactive means the rest.
# Experiment: cytotoxicity in HT1080 fibrosarcoma cells, cell-based, fluorescence readout (AID 620);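 further: cells exposed to compound overnight then 4 h with Alamar Blue; 0% = vehicle DMSO and 100% = killing control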
# Settings: HT1080 viability, at 10 µM, hits give high values
row,SMILES,cytotoxicity
1,COc1cccc(-n2c(Cc3cc(=O)[nH]c(=O)[nH]3)nnc2SCC(=O)N2CCCC2)c1,3.9%
2,CC(=O)c1ccc(OC(C)C)c(CN2CCCCC2)c1,1.8%
3,CCOC(=O)Nc1sc(C(=O)N(CC)CC)c(C)c1C(=O)OCC,-6%
4,COc1ccc(NC(=O)c2cc(-c3ccccc3OC)on2)cc1,38.4%
5,O=C(NCCN1CCN(c2ccccc2F)CC1)C1CC(=O)N(C2CCCC2)C1 (stereo not drawn),7%
6,O=C(c1ccco1)N1CCCC(c2nc(-c3ccc(S(=O)(=O)NCc4ccccc4)cc3)no2)C1 (stereo not drawn),-1.4%
7,Cn1c(=O)[nH]c(=O)c2c1nc1n2CCCS1,35.1%
8,Cn1cc(/C=N/n2cnc3scc(-c4ccccc4)c3c2=O)c2ccccc21,52.6% (active)
9,CCCSc1ccc2nc(NC(=O)OC)[nH]c2c1,40%
10,CCCOC(=O)c1[nH]c2c(c1C)C(=O)CC(c1ccc(OC)c(OC)c1)C2 (stereo not drawn),7.2%
11,O=C(Nc1ccccc1)N1CCCC2CCCCC21 (stereo not drawn),6.5%
12,COC(=O)C(C(C)=O)C1=C/C(=N\S(=O)(=O)c2ccc(C)cc2)c2ccccc2C1=O (stereo not drawn),-13%
13,COc1ccc(CNC(=O)Nc2ccc(C)cc2)cc1,-2.8%
14,Cc1cc(C)c(C#N)c(SCC(=O)Nc2ccc3c(c2)OCO3)n1,-1.7%
15,CC12CCC(C(=O)N3CCN(Cc4ccccc4)CC3)(OC1=O)C2(C)C (stereo not drawn),0.4%
16,COc1ccc(N2CC(O)=C(c3nc4ccccc4s3)C2=N)c(OC)c1,-0.1%
17,CCCC[C@@H]1C[C@H]1C(NC(=O)c1ccc(C(F)(F)F)cc1)c1ccc(C(=O)OC)cc1 (stereo partly drawn),-11.3%
18,CCOc1ccc(OCC)c(NC(=O)CN(C)S(=O)(=O)c2cnc[nH]2)c1,11.3%
19,COC(=O)c1ccc(Oc2cc(C)nc(SC)n2)cc1,48.5%
20,N#CC1=C(N)Oc2cc(O)ccc2C1c1cccs1 (stereo not drawn),-3.3%
21,Cc1nc2ccc(NC(=O)Cc3ccsc3)cc2s1,-7.3%

row,SMILES,cytotoxicity
1,O=S(=O)(c1ccc(Oc2ccc(S(=O)(=O)N3CCOCC3)cc2)cc1)N1CCOCC1,-8.2%
2,Cc1csc(NC(=O)c2cc3c(s2)CCC3)n1,20.8%
3,CCOC(=O)c1[nH]c(C)c(C(=O)c2ccc(C)cc2)c1C,59.5% (active)
4,CCCCCOc1ccc(Br)cc1/C(C)=N/NC1=NCCN1,74.8% (active)
5,O=C(Nc1nnc(C(F)(F)F)s1)c1cccnc1,24%
6,COc1ccc2[nH]cc(C(=O)N3CCCCC3)c(=O)c2c1,-0.4%
7,N#CC(c1ccc(Cl)cc1)c1ccc2c(C(F)(F)F)cc(C(F)(F)F)nc2n1 (stereo not drawn),51.3% (active)
8,Cc1ccc(S(=O)(=O)Nc2ccnc3ccccc23)cc1,5.4%
9,COc1ccc2nc(-c3cccc(N)c3)[nH]c2c1,33.4%
10,c1ccc2[nH]c(CSc3nc4ccccc4s3)nc2c1,-3.3%
11,Cn1c(=O)[nH]c2sc3c(c2c1=O)CC(C)(C)OC3,27.1%
12,CCOC(=O)c1c(C)sc2c1N(C(=O)CN(CC)CC)c1cc(Cl)ccc1S2,6.5%
13,CN=C1SC(CC(=O)Nc2sc3c(c2C#N)CCCC3)C(=O)N1C (stereo not drawn),1.2%
14,COc1ccc(OC)c(NS(=O)(=O)c2ccc(N3CCCC3=O)cc2)c1,60.6% (active)
15,COc1ccc(S(=O)(=O)Nc2cc3c(C(C)=O)c(C)oc3c3ccccc23)cc1,62.6% (active)
16,CC(=O)c1ccc(NC(=O)CSc2nc3nc(C)cc(C)n3n2)cc1,-1.8%
17,Cc1noc(C)c1COc1ccc(C(=O)OCC(=O)N2CC(=O)Nc3ccccc32)cc1,-12.1%
18,CN1CC2=Cc3ccccc3OC23Oc2ccccc2C=C3C1,51.7% (active)
19,CN(C)CCCN1c2ccccc2Sc2ccccc21,15.9%
20,Cc1[nH]c(=O)[nH]c(=O)c1S(=O)(=O)N1c2ccc(F)cc2CCC1C (stereo not drawn),-0.4%
21,Oc1ccc(Nc2nc(-c3ccc4ccccc4c3)cs2)cc1,53.6% (active)

row,SMILES,cytotoxicity
1,Cn1c(/C=C/c2ccc([N+](=O)[O-])o2)nc2ccccc2c1=O,85.1% (active)
2,CCCc1cc(=O)[nH]c(SCC(=O)C(C)(C)C)n1,-8.7%
3,O=C(NCc1ccc2c(c1)OCO2)c1nn(-c2ccccc2)c(=O)c2ccccc12,-4.7%
4,Nc1c(C(=O)NCc2ccc(F)cc2)c2nc3ccccc3nc2n1CCCN1CCOCC1,0.2%
5,O=C(Nc1cccc(NC(=O)c2cccnc2Cl)c1)c1ccco1,-4%
6,CCn1c(SCC(=O)c2ccc(NS(=O)(=O)c3ccccc3)cc2)nnc1-c1cccs1,-0.1%
7,COc1ccccc1NC(=O)c1oc2ccccc2c1NC(=O)c1cc(OC)c(OC)c(OC)c1,50% (active)
8,COc1ccc(CNC(=O)C2CC(c3ccc(OC)cc3)=NO2)cc1 (stereo not drawn),-0.6%
9,COc1cccc(-c2cc(C(=O)Nn3cnnc3)c3ccccc3n2)c1,11.6%
10,CC(=O)N1CCn2c3c(c(=O)c4cc(C)ccc42)CCC31 (stereo not drawn),-5.9%
11,CCOC(=O)c1c(C)sc2c1N(C(=O)CCl)c1cc(Cl)ccc1S2,87.2% (active)
12,COc1ccccc1NC(=O)N(Cc1ccco1)Cc1cc2cc(C)cc(C)c2[nH]c1=O,3.9%
13,Cn1ncc(N=Cc2ccc([N+](=O)[O-])cc2)c1C(=O)N1CCOCC1,-3.9%
14,COc1ccc(C(=O)n2nc(-c3ccco3)nc2N)cc1,25.6%
15,CN1Cc2cc(C(=O)c3ccccc3O)cnc2NC1=O,-10.1%
16,COc1ccc(-c2nc(-c3ccccc3)c(-c3cc([N+](=O)[O-])ccc3C)[nH]2)cc1O,10.8%
17,CC(SC(=S)N1CCOCC1)C(=O)O (stereo not drawn),7.1%
18,C(=C\c1ccccc1)/CSc1nnc(-c2ccncc2)n1Cc1ccco1,-2.1%
19,Cc1c(NC(=O)c2ccccc2)c(=O)n(-c2ccccc2)n1C,-12.6%
20,CCOC(=O)c1[nH]c(C)c(C(=O)c2cc(F)ccc2F)c1C,57.2% (active)
21,Cc1noc(/C=C/c2ccco2)c1S(=O)(=O)N1CCC(C(=O)N(C)Cc2ccccc2)CC1,-4.4%
